Compound activity: PubChem BioAssay, several laboratories
TIM10 inh: inhibits growth of TIM10 yeast strain | S. cerevisiae TIM10 strain growth, BacTiter-Glo luminescence, 24 h | 330,000 tested, 1.4% active | inhibition, % at 10 µM;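 active means inhibition of 40% or more at the single tested concentration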;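 further: wild-type TIM10 isogenic control strain grown at permissive 25 °C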
PfHsp90 set2: inhibits growth of yeast expressing Plasmodium falciparum Hsp90; inhibition, % at 9.4 µM; S. cerevisiae expressing PfHsp90, BacTiter-Glo ATP, 48 h; yeast lacking PDR1 and PDR3 efflux regulators; AID 504621; 310,000 tested, 0.32% active;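 active means every replicate shows inhibition above about 80%, whatever the replicate mean, limit read from the data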
tim23-1 inh: tim23-1 yeast growth inhibition; S. cerevisiae tim23-1 growth, BacTiter-Glo luminescence, 24 h; inhibition, % at 20 µM; 330,000 tested, 1.3% active;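 active means growth inhibition of the mutant yeast at or above 50%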;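 further: temperature-sensitive mutant grown at 25 °C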
Mot1-301 SUMO: blocks SUMOylation pathway, rescuing yeast Mot1-301 growth. S. cerevisiae Mot1-301 growth rescue, ATP luminescence, 38.5C; percent above DMSO median, 100 means doubled. growth rescue, % at 18.8 µM. 320,000 tested, 1% active;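 active means every valid replicate shows activation above 250% relative to neutral control wells; inactive means the rest, any valid replicate at or below 250%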
tim10-1 inh: inhibits growth of tim10-1 mutant yeast | S. cerevisiae tim10-1 ts strain growth, BacTiter-Glo, 24 h | inhibition, % at 20 µM | 330,000 tested, 2.2% active | AID 463190;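 active means inhibition of at least 40%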;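 further: mutant grown at 25 °C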
Numbers stand for hits; - = inactive; . = no result given. Shown are actives, neighbours in structure and some others; about 4.4% of the full set was active somewhere.

SMILES	TIM10 inh	PfHsp90 set2	tim23-1 inh	Mot1-301 SUMO	tim10-1 inh
O=C1N/C(=C\c2nc3ccccc3s2)c2ccccc21	-	.	-	354	-
CC(Sc1ccc(S(=O)(=O)N2CCN(C)CC2)cn1)C(=O)NC1CCCCC1 (centres undefined)	-	-	-	-	-
O=C(NN=Cc1c(O)ccc2ccccc12)c1ccncc1	.	-	.	.	.
O=C(CSc1nc2cc(C(=O)O)ccc2c(=O)n1-c1ccc(F)cc1)Nc1ccc(F)c(F)c1F	-	-	-	-	-
COc1ccc(CC(=O)Nc2cc(S(C)(=O)=O)ccc2Cl)cc1S(=O)(=O)N1CCOCC1	.	-	.	.	.
CCOC(=O)C1=C(COC(=O)c2ccc3ccccc3c2O)NC(=O)NC1C (centres undefined)	-	-	-	-	-
CCC(=O)N1c2ccc(S(=O)(=O)NCCc3ccccc3)cc2CC1C (centres undefined)	-	-	-	-	-
Cc1ccc(CN2CCN(/N=C/c3ccc(C(F)(F)F)cc3)CC2)c(C)c1	-	-	-	326	-
CS(=O)(=O)Nc1ccc(C(=O)Nc2ccccc2C(=O)N2CCCC2)cc1	-	-	-	545	-
CCCn1c(CN2CCN(C(C)=O)CC2)nc2cc(S(=O)(=O)N(C)C)ccc21	-	-	-	-	-
O=C(CCCNC(=O)c1ccc(Cl)cc1)OCc1cccc(Br)c1	-	113	-	-	-
CC(C)c1ccc2c(c1)CC[C@H]1[C@](C)(CN)CCC[C@]21C	.	-	.	.	.
CC(=NNc1nc2ccccc2o1)c1ncccn1	.	126	.	.	.
Cc1ccc(NS(=O)(=O)c2ccc(NS(=O)(=O)c3cccs3)cc2)cc1	-	-	-	302	-
COc1ccc2nc(N3CCCCC3)c(/C=C3\SC(=S)NC3=O)cc2c1	-	-	-	-	-
CCN1/C(=C/c2ccc3cc(C)ccc3[n+]2CC)Sc2cc(C)ccc21	.	94	.	.	.
CN(CC(=O)Nc1cccc(F)c1)C(=O)c1cn(-c2ccccc2)nc1-c1ccc(Cl)cc1	-	98	-	-	-
O=C(NNC(=O)c1ccncc1)Nc1cccc([N+](=O)[O-])c1	-	-	-	430	-
COc1ccc(OC)c(C(O)c2nc3ccccc3n2C(C)C)c1 (centres undefined)	-	-	-	304	-
CCCCCC(=O)NCC(C)NC(=O)CCCCC (centres undefined)	-	-	-	486	-
O=C(/C=C/c1ccco1)NC1CCCC1	-	-	-	693	-
COc1ccc(-c2nc(CS(=O)CC(=O)N3CCN(C)CC3)c(C)o2)cc1 (centres undefined)	-	-	-	-	-
O=C(N/N=C/c1cc(Br)cs1)c1ccc2c(c1)OCCO2	-	.	-	-	-
COc1ccc(NC(=O)C2CCN(S(C)(=O)=O)CC2)cc1Cl	-	-	-	325	-
O=C1NC(=S)S/C1=C\c1cc2ccccc2nc1N1CCCCC1	-	108	-	-	-
SMILES	TIM10 inh	PfHsp90 set2	tim23-1 inh	Mot1-301 SUMO	tim10-1 inh
Nc1nc(CSc2nc3ccccc3[nH]2)nc(N2CCOCC2)n1	-	-	-	317	-
Cc1ccc(CNC(=O)CCSCc2cccc(F)c2)cc1	-	-	-	-	-
Cc1ccc(C)c(OCCCN2CCc3ccccc3C2)c1	-	-	-	320	-
CC(=NNc1nc2ccccc2o1)c1cc2ccccc2cn1	.	145	.	.	.
CNC(=O)/C(C#N)=C/c1ccc(-c2nc3ccccc3s2)o1	-	.	-	-	-
CC1CCC(C(=O)NC(C(=O)NCc2ccccn2)C(C)C)CC1 (centres undefined)	-	-	-	344	-
CC1(C)Cc2c(sc(NC(=O)C(=O)NCCCN3CCOCC3)c2C#N)CO1	-	-	-	-	-
COc1ccc(Cl)cc1C(=O)Nc1nc(C)cc(C)n1	-	-	-	-	-
Nc1ccccc1C(=O)N1CCC(O)(c2ccc(Cl)cc2)CC1	-	-	-	325	-
CN1C[C@@H]2C(c3ccccc3)C3(c4ccc(C#N)cc4)CC2(C3)[C@H]1c1ccccc1 (some centres undefined)	-	-	-	-	-
O=C(CSc1n[nH]c(-c2ccncc2)n1)Nc1ccc(Br)cc1	-	-	-	-	-
CCOC(=O)C1(Cc2ccccc2C)CCCN(C(=O)CCc2cccnc2)C1 (centres undefined)	-	-	-	782	-
COc1ccc(C2=CC3=C(Br)C(=O)C(C)(OC(=O)C4CCCC4)C(=O)C3=CO2)cc1 (centres undefined)	-	110	-	-	-
O=S(=O)(c1ccc(S(=O)(=O)N2CCN(C/C=C/c3ccccc3)CC2)cc1)N1CCCC1	-	-	-	295	-
CCCN1CCCc2ccccc21	-	-	-	-	-
CC1CCC(NC(=O)C2CCC(CNS(=O)(=O)c3cccc4cccnc34)CC2)CC1 (centres undefined)	-	-	-	-	-
CSc1cccc(NC(=S)N(CCN(C)C)C(C)c2ccncc2)c1 (centres undefined)	-	-	-	318	-
CC(=O)Nc1ccc(NC(=O)COc2ccc(S(=O)(=O)N3CCCC3)cc2)cc1	-	-	-	-	-
CN(C)c1ccc(-c2nn3c(-c4ccc(Cl)cc4)nnc3s2)cc1	.	-	.	.	.
COC(=O)/C(=C/c1cccnc1)NC(=O)c1ccccc1	-	-	-	-	-
CCN(C[C@H]1N[C@@](Cc2ccccc2)(C(=O)OC)[C@H]2C(=O)N(Cc3ccccc3)C(=O)[C@@H]12)S(=O)(=O)c1ccc(C(C)(C)C)cc1	-	-	-	-	-
N#C/C(=C/c1ccc(OCc2ccccc2)cc1)C(=O)NC1CCCCC1	-	-	-	-	-
O=C1/C(=C\c2cc(Br)cc(Br)c2O)SC(=S)N1Cc1ccccc1	-	-	-	-	-
Cc1ccc(S(=O)(=O)N2CCCCC2)cc1C(=O)OC(C)C(=O)NC1CCCCC1C (centres undefined)	-	-	-	.	-
O=C1C=CC(=O)N1c1ccc(O)cc1	-	109	-	-	-
SMILES	TIM10 inh	PfHsp90 set2	tim23-1 inh	Mot1-301 SUMO	tim10-1 inh
Cc1nc2ccccc2c(=O)n1/N=C/c1ccccc1O	-	-	-	-	-
O=C(NCc1ccccc1CN1CCOCC1)c1ccc(-n2cccn2)cc1	-	-	-	-	-
CN(C)c1ccc(NC(=O)CN2CCc3ccccc3C2)cc1	-	-	-	-	-
COc1ccc(NC(=S)NC2CCCC2)c(OC)c1	-	-	-	-	-
CC(=NNc1nc2ccccc2s1)c1ncccn1	.	115	.	.	.
C/C(=N\Nc1ccc(F)cc1F)c1ccc(N2CCOCC2)cc1	-	-	-	279	-
CC(C)C[C@H](NC(=O)c1[nH]cnc1C(=O)Nc1ccc(CNC(=O)OC(C)(C)C)cc1)C(=O)OCc1ccccc1	-	-	-	325	-
C/C(=C/c1ccccc1)C(=O)N1CCN(c2ccccc2F)CC1	-	-	-	-	-
CCOc1ccc(S(=O)(=O)Nc2ccc3c(c2)c2c(n3S(=O)(=O)c3ccc(OCC)cc3)CCCC2=O)cc1	-	.	-	877	-
CCC1CCCCN1CCNC(=O)CNS(=O)(=O)c1ccc2nc(C)sc2c1 (centres undefined)	-	-	-	315	-
O=C1C=CC(=O)N1c1ccc(OC(F)F)cc1	.	127	.	-	.
